MsrA inh = inhibitors of bovine MsrA. inhibition, % at 15.5 µM. purified bovine MsrA, absorbance read-out. AID 651718. hit rate 0.75% among 360,000; in the data active means inhibition above about 4.5%;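 further: 0% = vehicle wells with enzyme and 100% = reference inhibitor wells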
PG9 Ab binder = PG9 antibody binding by small molecule | AID 624416 | TR-FRET gp120-PG9 antibody binding | inhibition, % at 6.7 µM | hit rate 0.43% among 360,000; in the data active means inhibition above about 8.5%
rCAG binder = r(CAG) repeat RNA binding; hit rate 1.3% among 370,000; AID 651821; TO-PRO-1 dye displacement fluorescence; inhibition, % at 3 µM;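 active means inhibition above the plate cutoff, the mean of all test compounds on that plate plus 3 SD, cut at about 35% in these data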;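 further: 0% = DMSO alone and 100% = 100 µM mitoxantrone as full dye displacement; higher means more dye released from RNA so lower well fluorescence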
sPLA2-III inh = Inhibits HGIII-sPLA2 liposome hydrolysis, primary screen; QFRET BODIPY PC-A2 liposome hydrolysis, fluorescence; inhibition, % at 12.2 µM; hit rate 0.56% among 370,000;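 active means inhibition above mean plus 3 SD of compounds lying within the high and low control bounds, cut at about 19% in these data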;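 further: 0% = median of test compound wells and 100% = no enzyme DMSO wells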
Target sequence (Q9NZ20 whole entry, looked up): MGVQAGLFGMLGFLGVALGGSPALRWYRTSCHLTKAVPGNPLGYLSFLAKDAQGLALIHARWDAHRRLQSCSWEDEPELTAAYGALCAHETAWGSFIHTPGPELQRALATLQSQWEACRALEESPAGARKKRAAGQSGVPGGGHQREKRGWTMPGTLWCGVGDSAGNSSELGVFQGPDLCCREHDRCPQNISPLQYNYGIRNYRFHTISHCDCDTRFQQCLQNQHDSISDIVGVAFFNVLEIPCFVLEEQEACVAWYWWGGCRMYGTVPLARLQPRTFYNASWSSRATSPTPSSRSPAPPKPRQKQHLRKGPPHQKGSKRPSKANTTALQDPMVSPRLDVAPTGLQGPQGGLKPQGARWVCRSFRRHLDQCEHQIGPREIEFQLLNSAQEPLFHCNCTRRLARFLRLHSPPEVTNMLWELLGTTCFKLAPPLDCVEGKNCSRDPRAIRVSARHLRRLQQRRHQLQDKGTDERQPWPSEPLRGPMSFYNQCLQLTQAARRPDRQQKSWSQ
bovine MsrA act = activates bovine MsrA enzyme. purified bovine MsrA, absorbance read-out. activation, % at 10.6 µM. hit rate 0.3% among 360,000; in the data active means activation above about 7.5%;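 further: 0% = vehicle and 100% = reference activator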
Numbers without * were called inactive; x = not tested or not shown. Most compounds without a hit are left out; they make up all but 3.2% or so of the library.

SMILES | MsrA inh | PG9 Ab binder | rCAG binder | sPLA2-III inh | bovine MsrA act
Oc1[nH]c2ccccc2c1C1=NCCCCC1 | 4.6* | -1.9 | -0.6 | 7.6 | -4.5
COc1cc2cc(C(=O)Nc3ccc4c(c3)OCCO4)[nH]c2cc1OC | 4.6* | -1.6 | 8.4 | -6.2 | -4.8
CCn1c(Cc2cccs2)nnc1SCC(=O)Nc1cccc2ccccc12 | x | x | 3.0 | 1.6 | x
COc1cc(/C=C(\C#N)C(=O)c2ccc(O)c(O)c2)cc(I)c1O | 4.6* | -2.4 | 40.2* | -23.9 | -8.3
Cc1cc(NS(=O)(=O)c2ccc(NC(=O)CSc3nnc(-c4cccnc4)n3-c3ccccc3)cc2)nc(C)n1 | x | x | 14.1 | -2.1 | x
Cc1ccc(S(=O)(=O)NC(=O)C2(C)CCN2C(=O)Cc2cccs2)cc1 (centres undefined) | 0.8 | 0.1 | 3.1 | 15.8 | -1.5
N#Cc1cc(-c2ccccc2)oc1NC(=O)c1ccco1 | 4.6* | -2.2 | 1.1 | -11.6 | -3.4
COC(=O)[C@]12C[C@H](CC(=O)NCCC(C)C)C(=O)N(Cc3cccc4ccccc34)C1=C[C@H](C1CCCC1)O[C@@H]2C | x | x | 5.6 | -16.4 | x
COc1ccc(/C=N/NC(=O)c2[nH]c3ccc(Br)cc3c2-c2ccccc2)cc1 | 0.4 | -1.2 | 6.2 | 4.1 | -2.9
CN1CCN(C(=O)Nc2cccc(-c3ccccc3)c2)CC1 | 4.6* | 2.5 | -3.6 | 8.7 | -4.5
CCOc1ccc(C(=O)c2nc3c(n2O)CCCC3)cc1 | 5.0* | -1.8 | 0.3 | -14.6 | -12.3
Cc1c(/C(O)=C2\C(=O)C(=O)N(CCN(C)C)C2c2cccs2)cnn1-c1ccccc1 (centres undefined) | 4.6* | 7.3 | -1.5 | 10.0 | -7.1
CN(C)C=Nc1ccc(Cn2cnc3nc4ccc(Cl)cc4cc3c2=O)cc1 | x | x | 6.0 | 2.7 | x
COc1ccc(C2C(C(=O)Nc3ccc(F)cc3F)CCC(=O)N2c2ccc(OC)cc2)cc1 (centres undefined) | x | x | 0.9 | -5.9 | x
CCCC(=O)OCCNc1cc(Sc2nccn2C)c2nonc2c1[N+](=O)[O-] | 2.8 | 0.3 | 5.1 | 19.3* | -1.8
CN(C)c1ccc(/C=C(/NC(=O)c2ccccc2)C(=O)NCCN2CCOCC2)cc1 | 4.6* | -10.9 | -11.8 | -13.2 | -4.3
Cc1ccc2c(c1)N(C(=O)CSc1nncn1C)C(C)(C)c1ssc(=S)c1-2 | 1.9 | -4.5 | -2.3 | 24.4* | -4.7
CCc1ccc2[nH]c(=O)c(CN(Cc3ccc(F)cc3)C(c3nnnn3CCN3CCOCC3)C(C)C)cc2c1 (centres undefined) | x | x | x | x | 8.6*
C[C@H](CO)N1C[C@H](C)[C@@H](CN(C)S(=O)(=O)c2cccs2)Oc2ccc(NS(=O)(=O)c3ccc(F)cc3)cc2C1=O | -0.3 | -1.1 | 12.5 | -19.6 | -3.6
COc1ccc2c(c1)OC[C@H]1[C@H]2N2C(=O)c3ccccc3NC(=O)[C@@]2(C)[C@H]1c1ccccc1 | 1.7 | 0.8 | 12.7 | 38.6* | -0.5
Cc1ccc(Cl)cc1NC(=O)CSc1sc2c(O)cc(=O)[nH]c2c1C#N | 4.1 | 0.3 | 35.2* | 2.4 | -2.8
Cc1cc(C)nc(N/N=C/c2cc(C)n(CC(F)(F)F)c2C)n1 | 4.6* | -5.2 | -5.4 | 8.2 | -2.9
CCCc1nnc(NC(=O)c2nc(S(=O)(=O)Cc3cccc(C)c3)ncc2Cl)s1 | 0.3 | -3.9 | 34.8* | -10.0 | -4.3
O=NC1=C(c2c(O)[nH]c3ccccc23)CCCC1 | 0.7 | 0.8 | -2.7 | 11.6 | -3.1
CN(C)c1ccc(/C=C/c2ccc3c4ccccc4ccc3[n+]2-c2ccccc2)cc1 | 0.1 | -50.1 | 30.0 | 43.8* | -8.7
SMILES | MsrA inh | PG9 Ab binder | rCAG binder | sPLA2-III inh | bovine MsrA act
CCCCN(C)c1c2c(nc3ncnn13)CCCC2 | x | x | 0.9 | 0.7 | x
O=C(/C=C/c1ccco1)NC(=S)Nc1cc(-c2nc3ccccc3s2)ccc1Cl | 1.9 | -11.7 | 45.8* | 8.2 | -6.3
O=C(NC1CCCCN(Cc2cccc(C(F)(F)F)c2)C1=O)c1ccc(F)cc1 (centres undefined) | x | x | -3.3 | -1.6 | x
Nc1ccc2c(c1)Cc1cc(N)c(Cl)cc1-2 | 1.6 | 7.9 | 6.5 | 23.9* | -9.5
CC(=O)Nc1ccc(NC(=S)NC(=O)c2cc3ccccc3o2)cc1 | 1.7 | -1.5 | 6.9 | 11.0 | -6.1
Cc1cc(NS(=O)(=O)c2ccc(NC(=O)Nc3cccc(Cl)c3)cc2)no1 | -0.8 | -0.9 | 68.5* | -65.0 | -3.4
O=C(NN1C(=O)/C(=C\c2cccnc2)SC1=S)C(c1ccccc1)c1ccccc1 | 1.5 | -3.0 | 29.1 | 11.3 | -10.0
CC(=O)Nc1nc(C)c(-c2csc(Nc3cccc(C(C)=O)c3)n2)s1 | 4.6* | 0.6 | 20.4 | 2.6 | -1.8
COc1ccccc1NS(=O)(=O)c1ccc(C)c(C(N)=O)c1 | -0.8 | -2.1 | 1.3 | -4.6 | -2.2
Nc1ccc2nc(-c3cccc(-c4nc5ccc(N)cc5[nH]4)c3)[nH]c2c1 | 4.6* | -13.4 | 22.1 | 3.5 | -2.6
O=C1NN(c2ccc(Br)cc2)C(=O)/C1=C\c1ccc(O)cc1O | 1.8 | -1.0 | 45.9* | -11.1 | -3.6
COc1cccc(CN(CCC(C)C)S(=O)(=O)c2cc(Br)ccc2Br)c1 | 0.8 | 0.5 | 5.3 | -4.4 | 1.6
Nc1ccc(O)cc1C(=O)OCC(=O)c1ccc(C2CCCCC2)cc1 | 0.0 | -3.7 | 51.1* | 3.6 | -4.3
O=C(NCc1cccs1)C1CCN(S(=O)(=O)c2ccc([N+](=O)[O-])cc2)CC1 | x | x | 4.0 | 4.1 | x
Cc1ccc(NC(=S)/C(C#N)=C2/Nc3ccccc3S2)cc1 | 2.6 | -0.8 | 91.6* | -42.9 | -7.1
CCN(c1ccc(C)cc1)S(=O)(=O)c1nnc(NC(=O)c2ccco2)s1 | 4.0 | 1.4 | 43.8* | -8.7 | -2.3
Cc1ccc(C(=O)Nc2nc(-c3ccccn3)cs2)s1 | 1.9 | -2.9 | 5.6 | 7.0 | -3.0
O=C(N/N=C/c1ccc(N2CCOCC2)c([N+](=O)[O-])c1)c1ccc(F)cc1 | 3.0 | 1.7 | -3.0 | 5.1 | -1.6
Cn1cnnc1Sc1ccc(/C=C(\CCC(=O)O)c2nc3ccccc3s2)cc1[N+](=O)[O-] | 3.6 | -1.9 | 16.0 | -9.4 | -1.4
CCOC(=O)C1=NN(C(=O)Nc2ccc(OC)cc2)C2C(=O)N(c3cccc(C(F)(F)F)c3)C(=O)C12 (centres undefined) | -0.1 | 0.4 | 54.2* | -29.7 | 1.1
O=C(COc1ccccc1)NC(NC(=S)Nc1ccccc1C(=O)O)C(Cl)(Cl)Cl (centres undefined) | 1.0 | -2.9 | 38.6* | -10.2 | -8.3
Nc1nc2c(ncn2[C@@H]2O[C@H](C(=O)N[C@@H](Cc3ccccc3)C(=O)NCC3CCCCC3)[C@@H](O)[C@H]2O)c(=O)[nH]1 | 0.3 | -0.4 | 9.7 | 0.3 | x
O=C(COc1ccc2c3c(c(=O)oc2c1)CCCC3)NC(Cc1ccc(Cl)cc1)C(=O)O (centres undefined) | 1.1 | 0.4 | 37.8* | -15.5 | -3.0
COc1ccc(NC(=O)/C(C#N)=C\c2ccc(-c3cc(C(=O)O)ccc3C)o2)cc1 | 1.9 | -4.1 | 59.4* | -5.3 | 3.3
CC(=O)Nc1cc2c(cc1[N+](=O)[O-])-c1ccc(F)cc1C2 | 0.8 | -0.8 | 1.8 | -8.4 | -1.5
COCCNC(=O)C(C)OC(=O)C1=Cc2ccccc2OC1 (centres undefined) | 0.4 | 0.5 | -2.9 | -1.5 | -8.7
O=S(=O)(Nc1nc2ccccc2nc1Cl)c1ccc2ccccc2c1 | 1.5 | 2.8 | 48.8* | -32.7 | -2.9
O=C(CNC(=O)c1ccccn1)N/N=C/c1ccc2c(c1)OCO2 | 0.2 | -2.1 | 1.7 | 2.9 | -3.1
COc1ccc(-c2csc(NC(=O)CSc3nc(C)nc4sc(C(=O)O)c(C)c34)n2)cc1 | -0.5 | -0.4 | 42.5* | -9.1 | -4.3
